PubChem BioAssay (NCI)
This is part of a sample that, as a whole, favours compounds with a hit. Of some 83,000 tested, about 20% had one in any assay.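 Growth was measured after 48 h exposure to one concentration of compound in 96-well plates. Values under 10 count as active.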 Calls of active or inactive are those of the source.

Tests used:
Assay in all cases: NCI-60 one-dose screen, 48 h (100 = growth as untreated, 0 = no growth, -100 = all killed)
Conditions in all cases: 10 µM unless noted
HCT-15 colon = system: HCT-15 colon
HT29 colon = system: HT29 colon
SNB-75 CNS = system: SNB-75 CNS
SNB-19 CNS = system: SNB-19 CNS
U251 CNS = system: U251 CNS
PC-3 prostate = system: PC-3 prostate
UACC-62 melanoma = system: UACC-62 melanoma
LOX IMVI melanoma = system: LOX IMVI melanoma
SK-MEL-28 melanoma = system: SK-MEL-28 melanoma

Measured: growth

COc1ccc(N=Nc2nccs2)c(O)c1
inactive: HCT-15 colon 25.4% | HT29 colon 40.2% | SNB-75 CNS 81.9% | SNB-19 CNS 51.4% | U251 CNS 27.8% | PC-3 prostate 42.1% | UACC-62 melanoma 36.8% | LOX IMVI melanoma 11.5% | SK-MEL-28 melanoma 81.4%

FC(F)(F)c1[nH]ncc1-c1nc2ccc3n[nH]c(C#Cc4cccnc4)c3c2c2c1CCCC2
active: SNB-75 CNS -10.9%
inactive: HCT-15 colon 36.1% | HT29 colon 32.5% | SNB-19 CNS 59.9% | U251 CNS 54.7% | PC-3 prostate 47.1% | UACC-62 melanoma 26.8% | LOX IMVI melanoma 33.6%

Clc1ccc2c(NCCNc3nc(N4CCOCC4)nc4ccccc34)ccnc2c1
inactive: HCT-15 colon 15.2% | PC-3 prostate 34%
active: HT29 colon -69.2% | SNB-75 CNS -94.4% | SNB-19 CNS 5.66% | U251 CNS -93.1% | UACC-62 melanoma -64.9% | LOX IMVI melanoma -83.5%

O=C1C=C(O)C(=O)C(CC2=C(O)C(=O)C=C(O)C2=O)=C1O
inactive: HCT-15 colon 105% | HT29 colon 107% | SNB-75 CNS 83.5% | SNB-19 CNS 112% | U251 CNS 102% | PC-3 prostate 95.2% | UACC-62 melanoma 103% | LOX IMVI melanoma 89.9% | SK-MEL-28 melanoma 110%

CCc1nc(N)nc(N)c1C#CC(C)c1cc(-c2ccnc(C)c2)c2oc(C)nc2c1 (stereo not given)
inactive: HCT-15 colon 10.7% | PC-3 prostate 16.5%
active: HT29 colon 6.46% | SNB-75 CNS -23.2% | SNB-19 CNS 7.53% | U251 CNS 3.52% | UACC-62 melanoma -12.3% | LOX IMVI melanoma -18.8%

CCN(CC)CCCCNc1c2ccc(Cl)cc2nc2ccc(OC)cc12
active: HCT-15 colon -21.2% | HT29 colon 3.91% | SNB-75 CNS -95.3% | SNB-19 CNS 1.53% | U251 CNS -9.07% | PC-3 prostate -45.9% | UACC-62 melanoma -30.8% | LOX IMVI melanoma -57.3%

Cc1nn(-c2cc(=O)[nH]c3ccccc23)c(N)c1C#N
inactive: HCT-15 colon 106% | HT29 colon 107% | SNB-75 CNS 82.4% | SNB-19 CNS 102% | U251 CNS 99% | PC-3 prostate 96% | UACC-62 melanoma 99.2% | LOX IMVI melanoma 98.4% | SK-MEL-28 melanoma 109%

COc1ccc(/C=C\c2cc(OC)c(OC)c(OC)c2)cc1OCC(=O)Nc1ccc2nc(C)sc2c1
inactive: HCT-15 colon 28.3% | HT29 colon 29.2% | SNB-75 CNS 26.9% | SNB-19 CNS 57.4% | U251 CNS 38.3% | PC-3 prostate 23.4% | UACC-62 melanoma 11.9% | LOX IMVI melanoma 49.6%

CC1CCNC(C)C1 (stereo not given)
inactive: HCT-15 colon 108% | HT29 colon 110% | SNB-75 CNS 86.5% | SNB-19 CNS 114% | U251 CNS 108% | PC-3 prostate 90.3% | UACC-62 melanoma 102% | LOX IMVI melanoma 100%

COc1ccc(C2C(C#N)=C(N)Oc3n[nH]c(-c4cccs4)c32)cc1I (stereo not given)
inactive: HCT-15 colon 81.4% | HT29 colon 98.4% | SNB-75 CNS 77.9% | SNB-19 CNS 87.1% | U251 CNS 90.6% | PC-3 prostate 85.8% | UACC-62 melanoma 79.1% | LOX IMVI melanoma 89%

CCN(CC)c1ccc(/C=N\NC(=O)/C=C/C=C/c2ccc3c(c2)OCO3)c(O)c1
inactive: HCT-15 colon 21.3% | HT29 colon 67.8% | SNB-75 CNS 58.8% | SNB-19 CNS 61% | U251 CNS 43.3% | PC-3 prostate 40.9% | UACC-62 melanoma 29.1% | LOX IMVI melanoma 18.2% | SK-MEL-28 melanoma 52.1%

CNC(=O)c1cc(Oc2ccc(NC(=O)Nc3ccc(Cl)c(OC(F)(F)F)c3)c(F)c2)ccn1
inactive: HCT-15 colon 28.8% | HT29 colon 14% | SNB-75 CNS 83% | SNB-19 CNS 30.3% | U251 CNS 32.3% | PC-3 prostate 22.1% | LOX IMVI melanoma 17.2%
active: UACC-62 melanoma 5.13%

N#Cc1nnn(-c2ccc(S(N)(=O)=O)cc2)c1NCC(=O)c1ccccc1
inactive: HCT-15 colon 98.3% | HT29 colon 95.5% | SNB-75 CNS 80% | SNB-19 CNS 92.2% | U251 CNS 93.6% | PC-3 prostate 84.1% | UACC-62 melanoma 96% | LOX IMVI melanoma 94.1% | SK-MEL-28 melanoma 111%

Oc1cccc2ccc(N/N=C/c3cc(CN4CCOCC4)c(O)c4ncccc34)nc12
active: U251 CNS 5.22% | UACC-62 melanoma 2.18% | LOX IMVI melanoma -71.1%
inactive: HCT-15 colon 26.2% | HT29 colon 17.6% | SNB-75 CNS 35.9% | SNB-19 CNS 23.9% | PC-3 prostate 28.5%

c1ccc(CCNc2ncnc3[nH]ncc23)cc1
inactive: HCT-15 colon 105% | HT29 colon 94% | SNB-75 CNS 92.6% | SNB-19 CNS 105% | U251 CNS 94.1% | PC-3 prostate 67% | UACC-62 melanoma 86.4% | LOX IMVI melanoma 89.1%

O=C(CN1CCCCC1)Nc1ccc2oc(=O)ccc2c1
inactive: HCT-15 colon 104% | HT29 colon 104% | SNB-75 CNS 95.6% | SNB-19 CNS 98.4% | U251 CNS 102% | PC-3 prostate 86.8% | UACC-62 melanoma 97.7% | LOX IMVI melanoma 96.6%

c1ccc(Cn2cc(-c3nc4ccccc4s3)c3cccnc32)cc1
inactive: HCT-15 colon 109% | HT29 colon 100% | SNB-75 CNS 91% | SNB-19 CNS 110% | U251 CNS 100% | PC-3 prostate 97% | UACC-62 melanoma 97.6% | LOX IMVI melanoma 99.3% | SK-MEL-28 melanoma 113%

COc1cc(-c2nn(-c3ccc(C(=O)O)cc3)cc2C(=O)O)ccc1O
inactive: HCT-15 colon 48.6% | HT29 colon 110% | SNB-75 CNS 36.6% | SNB-19 CNS 58.4% | U251 CNS 78.5% | PC-3 prostate 66.9% | UACC-62 melanoma 90% | LOX IMVI melanoma 44.4% | SK-MEL-28 melanoma 63.5%

C=CC(COC(c1ccccc1)(c1ccccc1)c1ccccc1)N(CC)CC (stereo not given)
inactive: HCT-15 colon 16.7% | HT29 colon 14.6% | SNB-75 CNS 73% | SNB-19 CNS 82.1% | U251 CNS 52.5% | PC-3 prostate 47.9% | UACC-62 melanoma 44.8% | LOX IMVI melanoma 49.5%

CCOC(=O)c1c(C)oc2ncnc(N3CCN(C(=O)COc4ccc(SC)cc4)CC3)c12
inactive: HCT-15 colon 95.8% | HT29 colon 95.3% | SNB-75 CNS 83% | SNB-19 CNS 97.9% | U251 CNS 87.5% | PC-3 prostate 82.2% | UACC-62 melanoma 86.8% | LOX IMVI melanoma 90.5%

CC(C)n1c(/C=C/[C@@H](O)C[C@@H](O)CC(=O)O)c(-c2ccc(F)cc2)c2ccccc21
active: LOX IMVI melanoma 5.69%
inactive: HCT-15 colon 50.6% | HT29 colon 75.9% | SNB-75 CNS 29.9% | SNB-19 CNS 55.7% | U251 CNS 15.9% | PC-3 prostate 26.5% | UACC-62 melanoma 16.3%

CCN1CCN(c2nc(NCCCNc3ccnc4cc(Cl)ccc34)c3ccccc3n2)CC1
active: HT29 colon -16% | U251 CNS -26.7% | UACC-62 melanoma -75.6% | LOX IMVI melanoma -69.3%
inactive: HCT-15 colon 25.8% | SNB-75 CNS 57% | SNB-19 CNS 16.5% | PC-3 prostate 37%

O=C(COc1ccc(-c2nc3cc(Cl)c(Cl)cc3[nH]2)cc1)N=Nc1c(O)[nH]c2ccccc12
inactive: HCT-15 colon 79.4%
active: HT29 colon 4.49% | SNB-75 CNS -73.8% | SNB-19 CNS -35.9% | U251 CNS -86.3% | PC-3 prostate -50.6% | UACC-62 melanoma 1.75% | LOX IMVI melanoma 6.14%

Cc1cc(N2CCN(C)CC2)nc(NC2CCCC(Nc3ccnc4cc(Cl)ccc34)C2)n1 (stereo not given)
active: HCT-15 colon -35.7% | HT29 colon -53.1% | SNB-75 CNS -25.6% | SNB-19 CNS 9.07% | U251 CNS -51.4% | PC-3 prostate 8.55% | UACC-62 melanoma -90.7% | LOX IMVI melanoma -81.8%

NC1=C(Cl)C(=O)c2ccc(S(N)(=O)=O)cc2C1=O
active: HCT-15 colon -58.2% | HT29 colon -50.3% | SNB-75 CNS -100% | SNB-19 CNS -73% | U251 CNS -90.7% | PC-3 prostate 1.22% | UACC-62 melanoma -88% | LOX IMVI melanoma -85.1% | SK-MEL-28 melanoma -84.9%

CCCCN(CCCC)CCCn1c(-c2ccccc2)ccc1-c1ccccc1
inactive: HCT-15 colon 55.3% | HT29 colon 33.1% | SNB-75 CNS 83.4% | SNB-19 CNS 83.4% | U251 CNS 58.3% | PC-3 prostate 48% | UACC-62 melanoma 82.4% | LOX IMVI melanoma 68.7%

CC1=C[C@H]2c3c(c(O)c(O)c4oc5cc(O)ccc5c(=O)c34)[C@H](c3cc(O)c(O)c4oc5cc(O)ccc5c(=O)c34)[C@H]2C(C)(C)C1
active: UACC-62 melanoma 5.54%
inactive: HCT-15 colon 33.4% | HT29 colon 20.2% | SNB-75 CNS 21.3% | SNB-19 CNS 22.1% | U251 CNS 14.8% | PC-3 prostate 29.7% | LOX IMVI melanoma 16.2%

CC(C)(C)c1cc(/C=N\NC(=O)/C=C/C=C/c2ccc3c(c2)OCO3)c(O)c(C(C)(C)C)c1
inactive: HCT-15 colon 63.7% | HT29 colon 92% | SNB-75 CNS 31.9% | SNB-19 CNS 85.5% | U251 CNS 84% | PC-3 prostate 69.1% | UACC-62 melanoma 71.5% | LOX IMVI melanoma 61.7% | SK-MEL-28 melanoma 85.8%

CC[N+](CC)=c1sc2c(s1)C(c1ccc(Cl)cc1)Oc1ccc(Cl)cc1-2 (stereo not given)
inactive: HCT-15 colon 62.9% | SNB-19 CNS 12% | SK-MEL-28 melanoma 18%
active: HT29 colon 0.814% | SNB-75 CNS 4.43% | U251 CNS -53.8% | PC-3 prostate 3.92% | UACC-62 melanoma -2.82% | LOX IMVI melanoma -62.7%

COc1ccc(/C=C/C(=O)c2cc(O)ccc2O)cc1
inactive: HCT-15 colon 87.7% | HT29 colon 102% | SNB-75 CNS 84.1% | SNB-19 CNS 96.6% | U251 CNS 84.8% | PC-3 prostate 88.4% | UACC-62 melanoma 102% | LOX IMVI melanoma 103% | SK-MEL-28 melanoma 109%

CCN(CC)c1ccc2c(c1)Oc1nc(N)c(C#N)c(N)c1C2Sc1ccc(SC)cc1 (stereo not given)
active: HCT-15 colon -14.3% | HT29 colon -76.6% | SNB-75 CNS -54.9% | SNB-19 CNS -64.1% | U251 CNS -92% | PC-3 prostate -28.5% | UACC-62 melanoma -14.4% | LOX IMVI melanoma -96.9% | SK-MEL-28 melanoma -9.16%
